Screening results (PubChem BioAssay)
PPARg SRC-1 ag: PPARgamma agonists recruiting SRC-1 coactivator, primary screen, biochemical; actives 0.41% (n = 200,000); Peroxisome proliferator-activated receptor gamma (Homo sapiens), P37231; PPARgamma-SRC-1 coactivator recruitment biochemical assay; AID 631, 2007; activation, % at 8 µM; in the data active = activation above about 19%
Target sequence (P37231 whole entry, looked up): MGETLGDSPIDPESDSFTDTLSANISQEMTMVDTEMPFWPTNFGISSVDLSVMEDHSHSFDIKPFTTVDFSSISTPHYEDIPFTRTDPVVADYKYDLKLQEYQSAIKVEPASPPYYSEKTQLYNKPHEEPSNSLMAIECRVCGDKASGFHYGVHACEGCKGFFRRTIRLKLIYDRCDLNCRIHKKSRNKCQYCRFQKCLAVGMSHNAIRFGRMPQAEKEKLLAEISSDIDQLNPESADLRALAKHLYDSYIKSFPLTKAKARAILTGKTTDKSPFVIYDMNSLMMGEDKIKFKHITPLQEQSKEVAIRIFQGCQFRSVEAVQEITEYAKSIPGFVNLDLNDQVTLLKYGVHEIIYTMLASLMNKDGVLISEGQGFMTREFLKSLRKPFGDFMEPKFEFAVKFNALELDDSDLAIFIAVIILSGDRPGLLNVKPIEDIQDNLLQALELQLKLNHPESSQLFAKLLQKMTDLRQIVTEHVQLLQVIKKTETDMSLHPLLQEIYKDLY
TR-FRET SRC-2 ct: TR-FRET signal artefacts, primary screen, artefact control for PPARgamma SRC-2 agonist project, biochemical | TR-FRET artefact counter-screen; stronger effect = higher value | TR-FRET ratio at 8 µM | actives 0.4% (n = 200,000) | AID 1049, 2008
PPARg SRC3 recr: PPARgamma agonists recruiting SRC-3 coactivator, primary screen, biochemical | biochemical PPARgamma/SRC-3 coactivator recruitment assay | actives 0.26% (n = 200,000) | activation, % at 8 µM; in the data active = activation above about 23%
SRC1 TRFRET art: TR-FRET detection interference compounds, primary screen, artefact control for PPARgamma SRC-1 recruitment agonists, biochemical, TR-FRET emission ratio | actives 0.34% (n = 99,000) | TR-FRET detection artefact counter-screen; stronger effect = higher value | AID 1051, 2008 | TR-FRET ratio at 8 µM; in the data active = TR-FRET ratio above about 2300
SRC3 TRFRET art: TR-FRET detection interference compounds, artefact control for PPARgamma SRC-3 recruitment agonists, biochemical, TR-FRET ratio; TR-FRET artefact counter-screen, PPARgamma/SRC-3 format; stronger effect = higher value; TR-FRET ratio at 8 µM; actives 0.39% (n = 99,000)
PPARg SRC2 recr: agonists of PPARg-SRC-2 recruitment, primary screen, biochemical, HTS | Peroxisome proliferator-activated receptor gamma (Homo sapiens), P37231 | PPARgamma LBD-SRC-2 recruitment | activation, % at 8 µM | actives 0.34% (n = 200,000); in the data active = activation above about 22%
Of the large screens only hits and unclear results are named; the others gave an inactive call. Rows were chosen to be rich in hits. Some 0.9% of all compounds tested hit in one or more screens of this group. Cut-off read from the data, not from the text of the source, unless noted: active = TR-FRET ratio above about 2000; inactive = the rest.

N#CC1=C2SCN(c3ccccc3)CN2C(=O)CC1c1cccs1 (configuration not stated)	TR-FRET SRC-2 ct 2021 (no result: SRC1 TRFRET art, SRC3 TRFRET art)
COc1ccc(Br)cc1C(=O)N/N=C/c1ccc([N+](=O)[O-])cc1	PPARg SRC-1 ag 30, SRC1 TRFRET art 2467
Cc1cc(C)nc(NC(=O)c2cc(-c3ccc(C)s3)nc3ccccc23)c1	SRC3 TRFRET art 2323
CCOc1ccc(S(=O)(=O)Nc2ccccc2C(=O)NCc2ccco2)cc1	none (no result: SRC1 TRFRET art, SRC3 TRFRET art)
Nc1c(C(=O)Nc2ccccc2)sc2nc3c(c(-c4ccco4)c12)CCC3	none (no result: SRC1 TRFRET art, SRC3 TRFRET art)
COc1ccc(-c2csc3nc(C)nc(N4CCN(c5ccc(C(C)=O)cc5)CC4)c23)cc1OC	SRC3 TRFRET art 2053
CC(C)(C)c1nnc(NC(=O)CN2C(=O)C3C4C=CC(C4)C3C2=O)s1 (configuration not stated)	PPARg SRC3 recr 36 (no result: SRC1 TRFRET art, SRC3 TRFRET art)
COc1cc(C2C(C(C)=O)=C(O)C(=O)N2CCN(C)C)ccc1O (configuration not stated)	none (no result: SRC1 TRFRET art, SRC3 TRFRET art)
CN(C)S(=O)(=O)c1cccc(NC(=O)c2cc(-c3cccs3)nc3ccccc23)c1	TR-FRET SRC-2 ct 2036, SRC3 TRFRET art 2449
CS(=O)(=O)Nc1ccc(C(=O)Nc2ccc(S(=O)(=O)N3CCCC3)cc2)cc1	TR-FRET SRC-2 ct 1992
CCC1CSC(Nc2ccc(C(=O)/C=C/c3cccc(C)c3)cc2)=N1 (configuration not stated)	none
COC(=O)c1sccc1NC(=O)c1ccc(Br)s1	PPARg SRC-1 ag 43 (no result: SRC1 TRFRET art, SRC3 TRFRET art)
Nc1ccccc1C#CCCCCO	SRC3 TRFRET art 2204
N#CC1=C(S)N(c2ccccc2)C(c2ccc(-c3cccc(Cl)c3)o2)NC1=O (configuration not stated)	SRC1 TRFRET art 2388
O=C(Nc1ccc(N2CCOCC2)cc1)Nc1ccc2nsnc2c1	SRC1 TRFRET art 2437
COc1c(Cl)cc(Cl)cc1CNc1ccc(S(N)(=O)=O)cc1	none
C/C(=N\N=C1\NC(=O)CC(C(=O)O)S1)c1ccc(F)cc1 (configuration not stated)	SRC1 TRFRET art 2658
COc1cccc(NC(=S)/C(=C(\[O-])c2ccc(OC(F)F)cc2)[n+]2ccccc2)c1	TR-FRET SRC-2 ct 1987
C=CCn1c(=NC(=O)c2cc(-c3cccs3)nc3ccccc23)sc2cc(S(N)(=O)=O)ccc21	SRC3 TRFRET art 2319
CSc1nc2ccc3nc(NC(=O)c4cccs4)sc3c2s1	PPARg SRC-1 ag 40.6 (no result: SRC1 TRFRET art, SRC3 TRFRET art)
COC(=O)C1C/C(=N\NS(=O)(=O)c2ccc(C)cc2)c2ccsc2C1 (configuration not stated)	none
COc1ccc(C(=O)Nc2scc(-c3ccc(Cl)cc3Cl)c2C(N)=O)cc1	TR-FRET SRC-2 ct 1986 (no result: SRC1 TRFRET art, SRC3 TRFRET art)
CCOc1ccc(-c2nn(-c3ccccc3)cc2/C=C2\SC(N)=NC2=O)cc1C	PPARg SRC3 recr 29.3 (no result: SRC1 TRFRET art, SRC3 TRFRET art)
CCc1cc2c(=O)n(CCC(C)C)c(=S)[nH]c2s1	TR-FRET SRC-2 ct 1976
COc1ccc(NC2SC(=O)N(C)C2=O)cc1 (configuration not stated)	none
Cc1ccccc1N(CC(=O)N1CCOCC1)S(C)(=O)=O	none
Cc1ccc(N=Nc2c(N)n(-c3ccccc3)[nH]c2=O)cc1	PPARg SRC3 recr 25.8 (no result: SRC1 TRFRET art, SRC3 TRFRET art)
O=C(Nc1ccc(OC(F)(F)F)cc1)c1[nH]ncc1[N+](=O)[O-]	none
N#CC1=C(N)OC2=C(CC/C2=C\c2ccc(F)cc2)C1c1ccc(F)cc1 (configuration not stated)	none
COc1ccccc1N1CCN(C(=O)CN(C)S(=O)(=O)c2ccc3c(c2)c(=O)n(C)c(=O)n3C)CC1	none
Cn1c(=O)cc(OCCCC(=O)N2CCN(c3ccccc3)CC2)c2ccccc21	none (no result: SRC1 TRFRET art, SRC3 TRFRET art)
Cc1ccc(/C=C/C(=O)OCC(=O)NC(C)C)o1	none
O=C(CCCCCn1c(=S)[nH]c2ccc(N3CCOCC3)cc2c1=O)NCc1ccc2c(c1)OCO2	SRC3 TRFRET art 3424
Cc1ccc(NC(=O)CN(C)C(=S)NC2CC2)cc1	PPARg SRC-1 ag 26
CSc1nc2ccc3nc(NC(=O)c4ccc(Cl)s4)sc3c2s1	none (no result: SRC1 TRFRET art, SRC3 TRFRET art)
Cc1c(-c2ccccc2)sc2nc[nH]c(=S)c12	SRC3 TRFRET art 2134
